Reference: PubChem BioAssay AID1159580 (chemical genetic matrix, 2015)
Among all 5,500 compounds or so, about 2,000 (36%) were called active. Inconclusive results (about 18%) are left out. Cut-off read from the data, not from the text of the source: active = normalized growth mostly below about 0.91 (no sharp cut-off); inconclusive = no clear call, values can overlap the other calls; inactive = mostly above about 0.92. The list shows a part of the results.

Assay: chemical genetic growth profiling, strain panel (AID 1159580);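 note: tested at 20 µM; growth read once vehicle control cultures reached saturation at 30 °C; 1 = growth at the plate median or of vehicle wells; lower values mean less growth of the strain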
Conditions: growth OD

Measured: normalized growth

COc1ccc(-c2cc(=O)c3c(OC(C)=O)cc(OC(C)=O)cc3o2)cc1
inactive: S. cerevisiae deletion strains, locus YJR066W, strain TOR1, stronger effect = lower value 0.922 | S. cerevisiae deletion strains, locus YJR075W, strain HOC1, stronger effect = lower value 0.946 | S. cerevisiae deletion strains, locus YKL009W, strain mrt4, stronger effect = lower value 0.994 | S. cerevisiae deletion strains, locus YKL068W, stronger effect = lower value 0.972 | S. cerevisiae deletion strains, locus YKL085W, strain MDH1 (second series), stronger effect = lower value 0.968 | S. cerevisiae deletion strains, locus YKL085W, strain MDH1, stronger effect = lower value 0.968 | S. cerevisiae deletion strains, locus YKL160W, strain elf1, stronger effect = lower value 0.974 | S. cerevisiae deletion strains, locus YKL190W, strain CNB1, stronger effect = lower value 0.967 | S. cerevisiae deletion strains, locus YKR001C, strain vps1, stronger effect = lower value 0.941 | S. cerevisiae deletion strains, locus YKR026C, strain gcn3, stronger effect = lower value 0.985 | S. cerevisiae deletion strains, locus YKR091W, strain srl3, stronger effect = lower value 0.999 | S. cerevisiae deletion strains, locus YLL001W, strain dnm1, stronger effect = lower value 0.937 | S. cerevisiae deletion strains, locus YLL026W, stronger effect = lower value 0.985 | S. cerevisiae deletion strains, locus YLL041C, strain sdh2, stronger effect = lower value 0.992 | S. cerevisiae deletion strains, locus YLR027C, strain aat2, stronger effect = lower value 0.984 | S. cerevisiae deletion strains, locus YLR039C, strain RIC1, stronger effect = lower value 0.824 | S. cerevisiae deletion strains, locus YLR058C, strain SHM2, stronger effect = lower value 0.957 | S. cerevisiae deletion strains, locus YLR102C, strain apc9, stronger effect = lower value 0.959 | S. cerevisiae deletion strains, locus YLR221C, strain rsa3, stronger effect = lower value 0.973 | S. cerevisiae deletion strains, locus YLR258W, strain gsy2, stronger effect = lower value 0.971 | S. cerevisiae deletion strains, locus YLR262C, strain YPT6 (second series), stronger effect = lower value 0.914 | S. cerevisiae deletion strains, locus YLR262C, strain YPT6, stronger effect = lower value 0.807 | S. cerevisiae deletion strains, locus YLR268W, strain sec22, stronger effect = lower value 0.964 | S. cerevisiae deletion strains, locus YLR320W, strain mms22, stronger effect = lower value 0.965 | S. cerevisiae deletion strains, locus YLR330W, strain CHS5, stronger effect = lower value 0.929 | S. cerevisiae deletion strains, locus YLR342W, strain FKS1 (second series), stronger effect = lower value 1.01 | S. cerevisiae deletion strains, locus YLR342W, strain FKS1, stronger effect = lower value 1 | S. cerevisiae deletion strains, locus YLR357W, strain rsc2, stronger effect = lower value 0.894 | S. cerevisiae deletion strains, locus YLR370C, strain arc18, stronger effect = lower value 0.992 | S. cerevisiae deletion strains, locus YLR371W, strain rom2, stronger effect = lower value 0.952 | S. cerevisiae deletion strains, locus YLR384C, strain iki3, stronger effect = lower value 0.981 | S. cerevisiae deletion strains, locus YML016C, strain PPZ1, stronger effect = lower value 0.924 | S. cerevisiae deletion strains, locus YML032C, strain rad52, stronger effect = lower value 0.964 | S. cerevisiae deletion strains, locus YML120C, strain ndi1, stronger effect = lower value 0.973 | S. cerevisiae deletion strains, locus YML124C, strain tub3, stronger effect = lower value 0.958 | S. cerevisiae deletion strains, locus YMR058W, strain fet3, stronger effect = lower value 0.983 | S. cerevisiae deletion strains, locus YMR078C, strain ctf18, stronger effect = lower value 0.963 | S. cerevisiae deletion strains, locus YMR125W, strain sto1, stronger effect = lower value 0.965 | S. cerevisiae deletion strains, locus YMR129W, stronger effect = lower value 0.981 | S. cerevisiae deletion strains, locus YMR205C, strain PFK2, stronger effect = lower value 0.976 | S. cerevisiae deletion strains, locus YMR223W, strain ubp8, stronger effect = lower value 0.946 | S. cerevisiae deletion strains, locus YMR231W, strain pep5, stronger effect = lower value 0.994 | S. cerevisiae deletion strains, locus YMR307W, strain GAS1, stronger effect = lower value 0.913 | S. cerevisiae deletion strains, locus YNL067W, strain RPL9B, stronger effect = lower value 0.945 | S. cerevisiae deletion strains, locus YNL183C, strain NPR1, stronger effect = lower value 0.84 | S. cerevisiae deletion strains, locus YNL209W, strain ssb2, stronger effect = lower value 0.996 | S. cerevisiae deletion strains, locus YNL233W, strain BNI4, stronger effect = lower value 0.89 | S. cerevisiae deletion strains, locus YNL248C, strain rpa49, stronger effect = lower value 0.955 | S. cerevisiae deletion strains, locus YNL250W, strain rad50, stronger effect = lower value 0.958 | S. cerevisiae deletion strains, locus YNL271C, strain bni1, stronger effect = lower value 0.986 | S. cerevisiae deletion strains, locus YNL298W, strain CLA4, stronger effect = lower value 0.968 | S. cerevisiae deletion strains, locus YNL322C, strain KRE1 (second series), stronger effect = lower value 0.952 | S. cerevisiae deletion strains, locus YNR049C, strain mso1, stronger effect = lower value 0.992 | S. cerevisiae deletion strains, locus YNR052C, strain pop2, stronger effect = lower value 0.949 | S. cerevisiae deletion strains, locus YOL006C, strain TOP1, stronger effect = lower value 0.97 | S. cerevisiae deletion strains, locus YOL012C, strain htz1 0.936 | S. cerevisiae deletion strains, locus YOL147C, strain pex11, stronger effect = lower value 0.945 | S. cerevisiae deletion strains, locus YOR001W, strain rrp6, stronger effect = lower value 0.967 | S. cerevisiae deletion strains, locus YOR061W, strain CKA2, stronger effect = lower value 1 | S. cerevisiae deletion strains, locus YOR069W, strain VPS5, stronger effect = lower value 0.959 | S. cerevisiae deletion strains, locus YOR070C, strain gyp1, stronger effect = lower value 0.999 | S. cerevisiae deletion strains, locus YOR080W, strain dia2, stronger effect = lower value 0.989 | S. cerevisiae deletion strains, locus YOR083W, strain WHI5, stronger effect = lower value 0.984 | S. cerevisiae deletion strains, locus YOR106W, strain vam3, stronger effect = lower value 0.988 | S. cerevisiae deletion strains, locus YOR136W, strain idh2, stronger effect = lower value 0.978 | S. cerevisiae deletion strains, locus YOR144C, strain elg1, stronger effect = lower value 0.961 | S. cerevisiae deletion strains, locus YOR184W, strain ser1, stronger effect = lower value 0.982 | S. cerevisiae deletion strains, locus YOR231W, strain MKK1, stronger effect = lower value 0.876 | S. cerevisiae deletion strains, locus YOR265W, strain rbl2, stronger effect = lower value 0.99 | S. cerevisiae deletion strains, locus YOR270C, strain vph1, stronger effect = lower value 0.889 | S. cerevisiae deletion strains, locus YOR290C, strain snf2, stronger effect = lower value 0.949 | S. cerevisiae deletion strains, locus YOR316C, strain cot1, stronger effect = lower value 0.942 | S. cerevisiae deletion strains, locus YPL051W, strain arl3, stronger effect = lower value 0.954 | S. cerevisiae deletion strains, locus YPL055C, strain LGE1, stronger effect = lower value 0.906 | S. cerevisiae deletion strains, locus YPL078C, strain atp4, stronger effect = lower value 0.967 | S. cerevisiae deletion strains, locus YPL106C, strain sse1, stronger effect = lower value 0.922 | S. cerevisiae deletion strains, locus YPL240C, strain hsp82, stronger effect = lower value 0.987 | S. cerevisiae deletion strains, locus YPL241C, strain CIN2, stronger effect = lower value 0.973 | S. cerevisiae deletion strains, locus YPR119W, strain clb2, stronger effect = lower value 0.958 | S. cerevisiae deletion strains, locus YPR141C, strain kar3, stronger effect = lower value 0.953 | S. cerevisiae deletion strains, locus YPR163C, strain tif3, stronger effect = lower value 0.981 | S. cerevisiae deletion strains, locus YPR167C, strain met16, stronger effect = lower value 0.946 | S. cerevisiae deletion strains, strain wtn01, stronger effect = lower value 0.987 | S. cerevisiae strains, strain wild type, stronger effect = lower value 0.971
active: S. cerevisiae deletion strains, locus YLR113W, strain HOG1, stronger effect = lower value 0.805 | S. cerevisiae deletion strains, locus YLR418C, strain cdc73, stronger effect = lower value 0.685 | S. cerevisiae deletion strains, locus YNL071W, strain lat1, stronger effect = lower value 0.893 | S. cerevisiae deletion strains, locus YNL307C, strain MCK1, stronger effect = lower value 0.878 | S. cerevisiae deletion strains, locus YPL256C, strain CLN2, stronger effect = lower value 0.756
